Compound activity as filed in PubChem.
PLK1 PBD inh – qHTS for Inhibitors of PLK1-PDB (polo-like kinase 1 - polo-box domain): Primary Screen; Serine/threonine-protein kinase PLK1 (Homo sapiens), P53350; Plk1 PBD binding of FITC phosphopeptide, fluorescence polarization; Potency, µM, inactives show max response, negative = inhibition, actives largely listed as inhibitors; 360,000 tested, 2.8% active; also: potency is read from the fitted curve at half-maximal effect; series mostly up to about 57 µM; % is scaled to controls: 0 for no effect and ±100 for the full control effect; nearly all actives have a fitted effect of over 65% in size
HP1b binding inh – HTS for Inhibitors of HP1-beta Chromodomain Interactions with Methylated Histone Tails. Potency, µM (top dose mostly 114 µM), for inactives: at the highest dose activity change, negative = inhibition, hits mostly inhibitors. 390,000 tested, 0.56% active. AlphaScreen HP1-beta / biotin-H3K9me3 peptide binding. Chromobox protein homolog 1 (Homo sapiens), P83916; also: potency is read from the fitted curve at half-maximal effect; nearly all actives have a fitted effect of over 70% in size
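AlphaScreen: HP1-beta (50 nM) preformed 30 min with biotin-H3(1-18)K9me3 peptide (50 nM) in PBS pH 7.4, 0.01% Tween-20. Compound added for 30 min at RT, then streptavidin donor/nickel chelate acceptor beads (10 ug/mL) for 30 min.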
JMJD2A Tudor – qHTS Assay for Inhibitors of JMJD2A-Tudor Domain | AlphaScreen JMJD2A-Tudor / H3K4me3 peptide binding | 390,000 tested, 4.4% active | Potency, µM (top dose mostly 114 µM), for inactives: at the highest dose activity change, negative = inhibition, most hits filed as inhibitors | Lysine-specific demethylase 4A (Homo sapiens), O75164; also: potency is read from the fitted curve at half-maximal effect; % is scaled to controls: 0 for no effect and ±100 for the full control effect; nearly all actives have a fitted effect of over 50% in size
G9a inh-1 – qHTS Assay for Inhibitors of Histone Lysine Methyltransferase G9a; G9a H3K9 monomethylation, AlphaScreen, 2 h; Histone-lysine N-methyltransferase EHMT2 (Homo sapiens), Q96KQ7; 350,000 tested, 8.8% active; Potency, µM (top dose mostly 102 µM), without a hit: top-dose activity, negative = inhibition, most hits filed as inhibitors; also: potency is read from the fitted curve at half-maximal effect; % is scaled to controls: 0 for no effect and ±100 for the full control effect; nearly all actives have a fitted effect of over 75% in size
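AlphaScreen detection with an anti-monomethyl H3K9 antibody quantified product after a 2 h room-temperature reaction containing 500 nM biotinylated H3K9 peptide, 20 µM SAM and 20 nM enzyme, which had been preincubated 15 min with compound.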
PI5P4K alpha inh – qHTS for Inhibitors of phosphatidylinositol 5-phosphate 4-kinase (PI5P4K); Phosphatidylinositol 5-phosphate 4-kinase type-2 alpha (Homo sapiens), P48426; PI5P4Kalpha enzyme, ADP-Glo luminescence, 60 min; active compounds read low; max response, %; 330,000 tested, 1.2% active; active = max response of -50% or lower; inconclusive = between -30% and -50%; inactive = -30% or higher; also: value at the top dose of about 77 µM; % is scaled to controls: 0 for no effect and ±100 for the full control effect
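Controls without substrate or without enzyme flank wells where PI5P4Kalpha converts substrate using 5 microM ATP (final). Incubation lasts 60 minutes at room temperature; ADP formed is read by ADP-Glo luminescence.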
BAZ2B inh – qHTS Assay for Inhibitors of BAZ2B. Bromodomain adjacent to zinc finger domain protein 2B (Homo sapiens), Q9UIF8. AlphaScreen BAZ2B-H3K14Ac peptide displacement. Potency, µM (highest dose often 114 µM), without a hit: at the highest dose activity change, negative = inhibition, hits mostly inhibitors. 360,000 tested, 4.4% active. AID 504333, 2011; also: potency is read from the fitted curve at half-maximal effect; % is scaled to controls: 0 for no effect and ±100 for the full control effect; nearly all actives have a fitted effect of over 60% in size
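Compounds, titrated to a top concentration of 110 uM, were incubated 30 min at room temperature with preformed BAZ2B/acetyl-K14 H3 peptide complex (50 nM each). Proximity signal was measured by AlphaScreen after 20 min with beads.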
JMJD2E confirm – Confirmation qHTS Assay for Inhibitors of Human Jumonji Domain Containing 2E (JMJD2E); shares compounds with JMJD2A Tudor; Recombinant JMJD2E, FDH-coupled NADH fluorescence (FDH is formaldehyde dehydrogenase); Potency, µM (doses to about 56.8 µM), without a hit: top-dose activity change, negative = inhibition, hits mostly inhibitors; 140 tested, 93% active; AID 2677, 2010
FDH inh – Counterscreen for JMJD2E Inhibitors: qHTS Assay for Inhibitors of Formaldehyde Dehydrogenase (FDH); AID 2680, 2010; 140 tested, 10% active; shares compounds with JMJD2A Tudor; FDH enzyme assay, NADH fluorescence kinetic; Potency, µM (series often up to 56.7 µM), without a hit: at the top dose activity, negative = inhibition, hits mostly inhibitors
G9a inh-2 – qHTS Assay for Inhibitors of Histone Lysine Methyltransferase G9a: Hit Confirmation | shares compounds with JMJD2A Tudor | G9a H3K9 monomethylation, AlphaScreen, 2 h | Potency, µM, hits mostly inhibitors | 370 tested, 89% active | AID 588344, 2011; also: potency is read from the fitted curve at half-maximal effect; nearly all actives have a fitted effect of over 65% in size
* marks the source's active call; other numbers are inactive results; [ ] = dose if it differs, or a comment. This is a sample that favours compounds with a hit; in the whole collection about 12% have one here. Unless noted, calls follow the shape of the dose curve; as a rule, active = well fitted curve in the direction sought with a large enough effect; inconclusive = small, poorly fitted or top-dose-only effect, or another doubt; inactive = no such curve, though single readings can be large; an effect the other way counts as inactive or inconclusive.

For O=C(Nc1cccc(Cl)c1)c1csc([C@@H]2O[C@H](CO)[C@H](O)[C@H](O)[C@H]2O)n1 the results were PLK1 PBD inh -9% and PI5P4K alpha inh 0.
For Cc1nn(CCC(=O)NC(C)C)c(=O)c2nn(-c3ccccc3)c(C)c12 the results were HP1b binding inh 14%, JMJD2A Tudor 0%, G9a inh-1 -23%[59 µM] and BAZ2B inh -8%.
Screening COc1ccc(N2CCC(CNC(=O)Nc3ccccc3)C2)cc1 (stereo not drawn) returned PLK1 PBD inh -3%, HP1b binding inh 45µM*, JMJD2A Tudor 18µM*, G9a inh-1 inconclusive, BAZ2B inh 50µM* and G9a inh-2 1*.
For COc1ccc(C(C(O)C(=O)c2c[nH]c3ccccc23)N2CCN(c3ccc(OC)cc3)CC2)cc1 (stereo not drawn) the results were PLK1 PBD inh -1%, HP1b binding inh inconclusive, JMJD2A Tudor inconclusive, G9a inh-1 inconclusive, PI5P4K alpha inh 0, BAZ2B inh 61% and G9a inh-2 5.6*.
Screening O=C(CNC(=O)c1ccc(Br)o1)Nc1ccc(N2CCCCCC2)cc1 returned PLK1 PBD inh -6%, HP1b binding inh -11%, JMJD2A Tudor inconclusive, G9a inh-1 2.2µM*, PI5P4K alpha inh -11, BAZ2B inh inconclusive and G9a inh-2 1*.
For COc1ccc(Cl)cc1NC(=O)c1c(NCc2cccs2)sc2c1CCCC2 the results were HP1b binding inh -2%, JMJD2A Tudor inconclusive, G9a inh-1 1.4µM*, BAZ2B inh -39% and G9a inh-2 4.1*.
Cc1ccccc1NC(=O)C1c2ccccc2Oc2ccccc21 was read as PLK1 PBD inh -3%, HP1b binding inh 35%, JMJD2A Tudor inconclusive, G9a inh-1 inconclusive, PI5P4K alpha inh -7 and BAZ2B inh -18%.
Screening Cc1cccc(OCCCC(=O)Nc2ccc(N(C)C)cc2)c1 returned PLK1 PBD inh 0%, HP1b binding inh -15%, JMJD2A Tudor inconclusive, G9a inh-1 1.8µM*, PI5P4K alpha inh -6, BAZ2B inh inconclusive and G9a inh-2 0.89*.
For Cc1ccc(C(=O)NCC(c2ccc3c(c2)OCO3)N2CCN(c3ccc(F)cc3)CC2)cc1 (stereo not drawn) the results were HP1b binding inh -11%[57 µM], JMJD2A Tudor inconclusive, G9a inh-1 inconclusive and BAZ2B inh -10%.
Cc1ccc(NC(=O)NC2=NN(c3ccccc3)C(=O)/C2=C2/CCCN2C)cc1 was read as PLK1 PBD inh 1%, HP1b binding inh 39%, JMJD2A Tudor -7%, G9a inh-1 -46%, PI5P4K alpha inh 8 and BAZ2B inh 2%.
`COc1ccc(O)c(CNc2ccccc2F)c1` gave PLK1 PBD inh -4%, HP1b binding inh 3%, JMJD2A Tudor -29%, G9a inh-1 inconclusive, PI5P4K alpha inh 3 and G9a inh-2 28*.
`CCOc1ccc(C(N)=O)cc1OC` gave PLK1 PBD inh -3%, HP1b binding inh 28%, JMJD2A Tudor -8%, G9a inh-1 10%[12.7 µM], PI5P4K alpha inh 4 and BAZ2B inh 9%.
Screening O=C(COc1ccc(Cl)cc1)Nc1sc2c(c1C(=O)Nc1cccc(Cl)c1)CCCC2 returned HP1b binding inh inconclusive, JMJD2A Tudor 71µM*, G9a inh-1 1.8µM*, BAZ2B inh inconclusive and G9a inh-2 3.6*.
For CNC(=O)NC(=O)CSc1ccc(S(=O)(=O)N2CCOCC2)cn1 the results were PLK1 PBD inh 3%, HP1b binding inh 47%, JMJD2A Tudor 2%, G9a inh-1 inconclusive, PI5P4K alpha inh -2, BAZ2B inh -3% and G9a inh-2 5*.
Screening Cc1nnc2n1N=C(c1ccc(F)cc1F)CS2 returned PLK1 PBD inh -1%, HP1b binding inh 45%, JMJD2A Tudor 5%, G9a inh-1 -10%[2.33 µM], PI5P4K alpha inh -4 and BAZ2B inh 8%.
`NCCOB(c1ccccc1)c1ccccc1` gave G9a inh-1 -17%[2.33 µM].
For CCCn1c(SCC(=O)Nc2cc(C)on2)n[nH]c1=O the results were PLK1 PBD inh -2%, HP1b binding inh 35%, JMJD2A Tudor -4% and PI5P4K alpha inh -2.
`COC(=O)c1ccc(OC(=O)C2CC(=O)N(c3ccc(C)cc3C)C2)cc1` (stereo not drawn) gave PLK1 PBD inh inconclusive, HP1b binding inh 24%, JMJD2A Tudor -11%, G9a inh-1 inconclusive, BAZ2B inh -3% and G9a inh-2 28*.
`Cc1ccc2nc(NC(=O)CN3C(=O)NC4(CCCC4)C3=O)sc2c1` gave PLK1 PBD inh -5%, HP1b binding inh 30%, JMJD2A Tudor -11%, G9a inh-1 inconclusive, PI5P4K alpha inh -1 and BAZ2B inh 5%.
COc1ccccc1CCC(=O)N1CCN(C(=O)c2ccccc2)CC1 was read as PLK1 PBD inh -12%, HP1b binding inh 21%, JMJD2A Tudor -1%, G9a inh-1 24%, PI5P4K alpha inh 1 and BAZ2B inh 4%.
For NNC(=O)c1sc2nc(N3CCOCC3)c3c(c2c1N)CCCC3 the results were PLK1 PBD inh 6%, HP1b binding inh 34%, JMJD2A Tudor -22%, G9a inh-1 inconclusive, PI5P4K alpha inh -26 and BAZ2B inh -28%.
